The results in this text go back to PubChem BioAssay.

Molecules are shown by their SMILES. Active and inactive are the calls of the source. No stated cut-off is given here; in the data, active means inhibition above about 44%; inactive means the rest.

This experiment deals with Steroidogenic factor 1 (Homo sapiens) (UniProt Q13285). Put plainly: SF1 (NR5A1) inverse agonists, counter-screen for LRH-1 inverse agonist project, cell-based, luminescence, high throughput (AID 651614).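 Further: cells cotransfected with StAR promoter reporter and SF1 expression vector; 0% = vehicle on cells with receptor and 100% = vehicle on cells lacking receptor.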 Conditions: cell-based SF1 luciferase reporter, at 3.6 µM, stronger effect = higher value.
Chain of Steroidogenic factor 1 (Homo sapiens) (Q13285 whole entry, looked up): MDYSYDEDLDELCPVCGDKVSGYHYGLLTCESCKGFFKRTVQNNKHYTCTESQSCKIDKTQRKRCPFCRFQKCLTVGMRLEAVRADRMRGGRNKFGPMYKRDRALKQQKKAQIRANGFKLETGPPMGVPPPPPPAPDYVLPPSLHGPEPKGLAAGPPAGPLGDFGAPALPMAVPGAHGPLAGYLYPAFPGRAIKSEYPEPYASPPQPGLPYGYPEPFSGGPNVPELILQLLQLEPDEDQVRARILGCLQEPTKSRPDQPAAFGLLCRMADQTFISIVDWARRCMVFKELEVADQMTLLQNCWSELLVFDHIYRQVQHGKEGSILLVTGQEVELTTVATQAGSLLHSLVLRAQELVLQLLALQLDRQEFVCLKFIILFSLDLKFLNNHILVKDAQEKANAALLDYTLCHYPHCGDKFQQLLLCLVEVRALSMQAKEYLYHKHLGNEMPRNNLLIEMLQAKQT
One may read the inhibition as the change of the read-out against control, counted positive when it falls. `COc1cc(N)c2ncccc2c1Cl`: the inhibition is 11.9% (inactive).
To `C/C(=N/N1CCN(Cc2cccc3ccccc23)CC1)c1cccnc1` belongs -2.52% (inactive); to `Cc1nn(CC(=O)NCCC2=CCCCC2)c(C)c1[N+](=O)[O-]`, 41.5% (inactive); to `CCOc1ccc(CCNC(=O)COC(=O)c2cc([N+](=O)[O-])ccc2N2CCOCC2)cc1OCC`, 56.6% (active).
Under `O=C(CSc1nnc(Cc2cccs2)n1Cc1ccco1)Nc1ccc(Cl)cc1Cl` stands 47.5% (active); under `O=C(c1cc(-c2ccco2)nc2ccccc12)N(Cc1nnc(-c2ccc(Cl)cc2)o1)C1CC1`, 2.98% (inactive); under `COc1ccc(NC(=O)COc2ccc(N(C)S(=O)(=O)c3ccc(Cl)cc3)cc2)cc1OC`, 51.7% (active).
Under `CC(O)(c1cccnc1)c1nc(-c2cccc(C#N)c2)cs1` (stereo not given) stands 54% (active); under `C=CC(=O)Nc1cccc(Oc2ncnc3[nH]cc(-c4cnc5ccccc5c4)c23)c1`, 65.6% (active).
As for `COc1ccc(C2=CC(=O)CC(C)(C)C2)cc1OC`, the inhibition is 51.9% (active).
Under `O=C(CSc1nnc(CNC(=O)c2c(F)cccc2F)o1)Nc1ccc2c(c1)OCCO2` stands 54.6% (active).
As to `O=C(CSc1n[nH]c(-c2ccccc2)n1)Nc1ccc(N2CCOCC2)cc1`, the inhibition was 49% (active).
To `COc1ccc2nc(N3CCC(O)CC3)c(C#N)cc2c1` belongs 44.9% (active); to `Cc1ccc(S(=O)(=O)NCc2ccncc2)cc1`, 43% (active).
To `COc1ccc(NC(=O)CSC2=NCCN2)cc1` belongs 15.1% (inactive); to `O=[N+]([O-])c1ccc(N2CCCC2)nc1N1CCCC1`, 56.1% (active).
Under `CO/N=C\C(=N\Nc1ccc(OC)cc1)C(=O)c1ccccc1` stands 36.8% (inactive); under `O=C(N/N=C/c1cc2c3c(c1O)CCCN3CCC2)c1ccccc1O`, 87.2% (active).
For `S=C(Nc1cccnc1)Nc1cccc2cnccc12`, the inhibition was 26.2% (inactive).
On to `CCCc1cc(=O)oc2cc(OCC(=O)NC3CC(C)(C)NC(C)(C)C3)ccc12`, for which the inhibition was 45.7% (active).
For `CCOc1ccc(NC(=O)COC(=O)COc2cccc3c2OC(C)(C)C3)cc1`, the inhibition is 60.5% (active).
Under `Cc1ccc(-c2csc(NC(=O)c3ccc([N+](=O)[O-])o3)n2)cc1` stands 54.4% (active); under `COc1cc2c(cc1OC)-c1c(OC)c(OC)cc3ccnc(c13)C2=O`, 59% (active).
For the compound `C/C(=N\NC(N)=S)C1(C)CCCCC1`, the inhibition was 53.3% (active).
Consider `COc1ccc(-c2sc(C(=O)c3ccc(Cl)cc3Cl)cc2CC(=O)O)cc1`, for which the inhibition is 38% (inactive).
Under `COc1cc(-c2cc(C(=O)Nc3ccncc3)c3ccccc3n2)cc(OC)c1OC` stands 40.5% (inactive).
Under `COc1ccc2c(c1)/C(=C/c1cc(OC)c(OC)c(OC)c1)C(=O)N2` stands 48.2% (active).
To `CCOC(=O)CCCc1ccc(/C(C)=N/NC(N)=S)cc1` belongs 68.6% (active); to `O=C(NCc1cccc(C(F)(F)F)c1)c1cccc(Cl)c1Cl`, 48% (active).
`CCOc1ccccc1C(=O)Nc1cc2c(cc1N1CCCC1)n(CC)c(=O)n2CC`: the inhibition is 53.5% (active).
Under `Cc1nn(Cc2ccc(Cl)cc2)c(C)c1NC(=O)c1ccc([N+](=O)[O-])cc1` stands 50% (active); under `CCOc1ccc(NC(=O)Cn2nc(-c3ccccc3Cl)n(CC)c2=S)cc1`, 54.6% (active); under `Cc1ccc(-c2nn3c(C)nnc3s2)cc1NC(=O)c1cccs1`, 69.4% (active).
To `S=C(NCCc1ccccc1)Nc1cccc2cnccc12` belongs 47.5% (active); to `O=C(CC1C(=O)NCCN1C(=S)Nc1ccccc1)Nc1ccc2c(c1)OCCO2` (stereo not given), 63.2% (active); to `CC(=NNC(=S)N1CCN(c2ccccn2)CC1)c1nccs1`, 79.4% (active).
To `O=[N+]([O-])c1ccc(N2CCN(S(=O)(=O)c3ccccc3)CC2)cc1NCc1cccnc1` belongs 43.3% (active); to `CC(=O)Nc1cc(-c2cccc(F)c2)cn2c(-c3ccc(S(C)(=O)=O)cc3)cnc12`, 54.6% (active).
With `CCCc1cc(=O)oc2cc(OCC(=O)NCCc3ccc(S(N)(=O)=O)cc3)ccc12`, the inhibition was 51.1% (active).
Under `COc1ccc(NC(=O)CSc2nc(O)cc(=O)n2-c2ccccc2OC)cc1` stands 38.3% (inactive).
